# Assay results as given in PubChem BioAssay (NCI).
# Values joined by “and” are separate entries in the source; they are usually repeats but may differ in a detail not shown here. Equal entries are not always repeated. This is part of a sample that, as a whole, favours compounds with a hit. Of some 83,000 tested, about 20% had one in any assay.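 96-well plates, one dose, 48 hours. Percent growth reported; active if below 10.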 Active and inactive are the calls of the source.
# Key:
# Test in all cases: NCI-60 one-dose screen, 48 h (100 = growth as untreated, 0 = no growth, -100 = all killed)
# Settings in all cases: 10 µM unless noted
# HCT-15 colon = tested on: HCT-15 colon
# HT29 colon = tested on: HT29 colon
# SNB-75 CNS = tested on: SNB-75 CNS
# SNB-19 CNS = tested on: SNB-19 CNS
# U251 CNS = tested on: U251 CNS
# PC-3 prostate = tested on: PC-3 prostate
# SK-MEL-5 melanoma = tested on: SK-MEL-5 melanoma
# UACC-62 melanoma = tested on: UACC-62 melanoma
# LOX IMVI melanoma = tested on: LOX IMVI melanoma
# SK-MEL-28 melanoma = tested on: SK-MEL-28 melanoma
Compound,growth (HCT-15 colon),growth (HT29 colon),growth (SNB-75 CNS),growth (SNB-19 CNS),growth (U251 CNS),growth (PC-3 prostate),growth (SK-MEL-5 melanoma),growth (UACC-62 melanoma),growth (LOX IMVI melanoma),growth (SK-MEL-28 melanoma)
CN1C(=O)/C(=C/c2ccc(C(=O)Nc3ncc(Cc4ccccc4Cl)s3)cc2)SC1=S,42.1% (inactive),69.5% (inactive),69.4% (inactive),83.3% (inactive),89.4% (inactive),77.6% (inactive),62.4% (inactive),18.1% (inactive),45.1% (inactive),74.8% (inactive)
COc1cc(-c2nc3occn3c2-c2ccnc(NCCCNS(=O)(=O)c3ccc(O)cc3)n2)ccc1F,114% (inactive),66.4% (inactive),97.6% (inactive),124% (inactive),108% (inactive),94.6% (inactive),62.8% (inactive),21% (inactive),55.6% (inactive),27.7% (inactive)
COc1cccc(C2C(C#N)=C(N)Oc3cc(OCCCCCC[P+](c4ccccc4)(c4ccccc4)c4ccccc4)ccc32)c1 (configuration not stated),62% (inactive),-17.6% (active),-71.3% (active),-65.8% (active),-79.4% (active),-13.1% (active),-97.5% (active),-66.8% (active),-93.8% (active),-77.1% (active)
N=c1ccccn1CCO,87% (inactive),97.3% (inactive),113% (inactive),93.5% (inactive),109% (inactive),–,104% (inactive),98.1% (inactive),104% (inactive),108% (inactive)
CC(=O)c1nn(-c2ccccc2)/c(=N/N=Cc2cn(-c3ccccc3)nc2-c2cc3ccccc3oc2=O)s1,98.1% (inactive),109% (inactive),104% (inactive),103% (inactive),91.6% (inactive),–,101% (inactive),92.9% (inactive),98.9% (inactive),111% (inactive)
O=Nc1c(O)ccc2ccccc12,43% (inactive) and 103% (inactive),24.7% (inactive) and 109% (inactive),114% (inactive),105% (inactive) and 106% (inactive),99.4% (inactive),–,80.9% (inactive) and 82.8% (inactive),21.2% (inactive) and 87.4% (inactive),3.68% (active) and 73.6% (inactive),83% (inactive) and 102% (inactive)
O=Nc1ccc(NO)c2ccccc12,99.5% (inactive) and 95.7% (inactive),106% (inactive) and 35.3% (inactive),95.8% (inactive) and 90.8% (inactive),118% (inactive) and 99% (inactive),101% (inactive) and 79% (inactive),–,94.1% (inactive) and 81.3% (inactive),95.9% (inactive) and 61.9% (inactive),102% (inactive) and 17.4% (inactive),113% (inactive) and 94.6% (inactive)
Cc1cc(N2CCN(CC(=O)Nc3ccc4c(ccn4Cc4ccccc4)c3)CC2)nc(N2CCCCCC2)n1,28.2% (inactive),5.17% (active),66.6% (inactive),57.3% (inactive),38.4% (inactive),–,49.2% (inactive),43.2% (inactive),34.9% (inactive),63.4% (inactive)
O=C(N=Nc1c(O)[nH]c2ccccc12)Nc1ccc(Br)cc1,77% (inactive),97.6% (inactive),105% (inactive),96.5% (inactive),101% (inactive),–,81.9% (inactive),79.3% (inactive),78% (inactive),89.3% (inactive)
O=C(NNc1ccccc1)C1CCCN1 (configuration not stated),40.5% (inactive),62.3% (inactive),90.7% (inactive),94.1% (inactive),82.3% (inactive),–,89.1% (inactive),16.2% (inactive),8.66% (active),69.2% (inactive)
CC1=C2[C@@H](CC1)[C@]1(C)O[C@@](C3CC3)(C[C@H]1OC(=O)CO)[C@H]2OC(=O)/C=C/c1ccccc1,97% (inactive),89.5% (inactive),88.2% (inactive),90% (inactive),88.3% (inactive),–,92.9% (inactive),73.1% (inactive),84% (inactive),107% (inactive)
CCN1C(=S)N(CC)C2C1NC(=S)N2/N=C/C=C/c1ccccc1 (configuration not stated),26.5% (inactive),5.26% (active),-21.6% (active),31.4% (inactive),27.7% (inactive),–,25% (inactive),24.5% (inactive),37.6% (inactive),53.6% (inactive)
CC12CCC(C(=O)CC1=O)C2(C)C (configuration not stated),103% (inactive) and 106% (inactive),108% (inactive) and 109% (inactive),87.5% (inactive) and 95.1% (inactive),107% (inactive) and 105% (inactive),99.6% (inactive) and 100% (inactive),–,99.8% (inactive) and 104% (inactive),102% (inactive) and 106% (inactive),97.3% (inactive) and 95.3% (inactive),106% (inactive)
COc1ccc(-c2nn3c(-c4cc(F)c(Cl)cc4Cl)nnc3s2)cc1,42% (inactive),5.17% (active),7.7% (active),40.6% (inactive),35.6% (inactive),–,20.1% (inactive),44.4% (inactive),42.1% (inactive),36.7% (inactive)
Cc1ccc(NC(=O)c2ccc(CN3CCN(C)CC3)cc2)cc1Nc1nccc(-c2cccnc2)n1,88.5% (inactive) and 48.2% (inactive),52.9% (inactive) and 24.1% (inactive),99.4% (inactive) and 82.5% (inactive),112% (inactive) and 95% (inactive),89.4% (inactive) and 65.7% (inactive),89.4% (inactive) and 72% (inactive),77.7% (inactive) and 63.2% (inactive),92.3% (inactive) and 87.9% (inactive),88.4% (inactive) and 77.1% (inactive),109% (inactive) and 77.8% (inactive)
O=C(Nc1cc(C(F)(F)F)cc(C(F)(F)F)c1)c1cc(Cl)ccc1O,-39.7% (active) and -24.9% (active),0.709% (active) and 1.2% (active),-64.9% (active) and -39.3% (active),5.13% (active) and 12.9% (inactive),-5.01% (active) and -11.5% (active),–,-70.3% (active),-56% (active) and -42.8% (active),-62.1% (active) and -58.6% (active),-33.4% (active) and -22.4% (active)
Cc1nc2sc(C(=O)Nc3cccc4ncccc34)c(N)c2cc1C(C)O (configuration not stated),64.1% (inactive),52.8% (inactive),76.6% (inactive),67.8% (inactive),83.4% (inactive),72.9% (inactive),56.8% (inactive),42.9% (inactive),73.8% (inactive),67.3% (inactive)
N#Cc1c(-c2cccc(F)c2)cc(-c2cccnc2)[nH]c1=O,104% (inactive),104% (inactive),97.1% (inactive),99.9% (inactive),101% (inactive),–,104% (inactive),97.5% (inactive),98.8% (inactive),104% (inactive)
COc1cc(Cl)cc(-c2nn(C(=O)NS(=O)(=O)c3ccc(Cl)cc3)cc2-c2ccncc2)c1,98.4% (inactive),30.8% (inactive),-8.56% (active),97.2% (inactive),70.6% (inactive),–,95.2% (inactive),73.3% (inactive),45.5% (inactive),95.8% (inactive)
CCCCn1c(C(=O)c2c[nH]c3ccccc23)n[nH]c1=S,99% (inactive),99.8% (inactive),81.2% (inactive),100% (inactive),100% (inactive),–,99.9% (inactive),81.7% (inactive),96.4% (inactive),117% (inactive)
N#Cc1ccccc1OCC(=O)Nc1nc2c(s1)COc1ccccc1-2,103% (inactive),104% (inactive),82.7% (inactive),102% (inactive),98.8% (inactive),–,103% (inactive),82.4% (inactive),90.6% (inactive),116% (inactive)
O=C(NNC(=S)Nc1ccccc1)c1ccncc1,101% (inactive),99.6% (inactive),102% (inactive),110% (inactive),105% (inactive),–,109% (inactive),109% (inactive),101% (inactive),115% (inactive)
COC(=O)[C@H]1Cc2c([nH]c3ccccc23)[C@@H](c2cccs2)N1,102% (inactive),97.1% (inactive),83.8% (inactive),98.2% (inactive),97.7% (inactive),100% (inactive),100% (inactive),89.5% (inactive),104% (inactive),107% (inactive)
Nc1nc(Cl)nc2c1ncn2C1OC(CO)C(O)C1O (configuration not stated),60.8% (inactive) and 68.4% (inactive),105% (inactive) and 87.7% (inactive),105% (inactive) and 91.5% (inactive),52% (inactive) and 53.5% (inactive),74.6% (inactive) and 64.1% (inactive),–,67.6% (inactive) and 52.4% (inactive),90.1% (inactive) and 80.5% (inactive),88.7% (inactive) and 66.6% (inactive),64.6% (inactive) and 75.2% (inactive)
